About 8,600 (12%) of roughly 69,000 compounds showed an effect of 50% or more. What follows is part of a selection rich in strong results, with near analogues and random picks from the rest.

For this assay, the system named is Plasmodium berghei. Kind of assay: Screen against P. berghei liver stage (PbLuc), transformed with Luciferase, at 10uM. The assay is classed as functional, HepG2. The settings on record: tested at 10 uM.
Turning to `Cc1nc(C2CCCN2CCOCC2CC2)no1` (stereo not given), the INHIBITION is listed as -77.6%.
The result for `COc1ncccc1CN1C[C@@H]2C[C@@H](C(=O)NCC3CC3)N(C)[C@@H]2C1` reads 27.2%; that for `Cc1nc(NCC(O)CN2CCCCCC2)c2c(C)noc2n1` (stereo not given), 15.7%; that for `CC(Cn1cncn1)NCc1ccc2nonc2c1` (stereo not given), 12%.
The result for `Cc1cnn(CCNCC(=O)N2CCN(c3ccccc3)CC2)c1` reads -3.48%; that for `OC(CN1CCC(c2ccn[nH]2)CC1)c1cccc(C(F)(F)F)c1` (stereo not given), -33.9%.
In the case of `Cc1ccc(N2CCC3(CCN(Cc4csc(C)n4)CC3)CC2)nn1`, the INHIBITION is recorded as 58.7%.
The value for `CCN1CC2(CCN(CCOCCO)CC2)CC(c2ccccc2)C1=O` (stereo not given) was 7.84%.
The value for `CC1c2ncc(CN3CCN(C)CC3)n2CCN1CC1CC1` (stereo not given) was -10.4%.
The result for `Cc1c(S(=O)(=O)N2CCCCC2c2nnc(-c3cccs3)o2)cnn1C` (stereo not given) reads -11.28%.
Turning to `CCOCC1c2c(cnn2C)CCN1C(=O)c1cc(C)on1` (stereo not given), the INHIBITION is listed as 37.6%.
The value for `NCCCC(=O)NCC1(O)CCCN(c2ccnc3cccnc23)C1` (stereo not given) was 4.35%.
The result for `CNC(=O)CCc1cc(C)nc(C2CCN(C(=O)CN(C)C)CC2)c1` reads 4.9%; that for `CC(=O)c1c(C)nn(CC(=O)N2CCCC2c2ccc(C(N)=O)s2)c1C` (stereo not given), 65.7%; that for `CC(C)N(C)Cc1cncc2c1CCN(CC(=O)N(C)C)C2`, 12.2%.
Take `CC(C)Oc1ncccc1CNC(=O)N1CCOCC1`: the INHIBITION was found to be 65.6%.
The result for `CCCN(Cc1cnn(C)c1)S(=O)(=O)c1cccc(F)c1C#N` reads -43.6%.
The value for `CCC(Nc1ccc(CCN2CCOCC2)cc1)C(N)=O` (stereo not given) was -28.8%; that for `COc1cn(CC(N)=O)c(CSc2nc(C)cc(C)n2)cc1=O` was 24%; that for `COCC(=O)N1CCc2nc(C(=O)Nc3cccnc3)sc2CC1` was -52.3%.
`COc1ccccc1C1SCC(=O)Nc2c1c(=O)[nH]n2C1CCOCC1` (stereo not given): the INHIBITION is on record as 39.3%.
The value for `CC(=O)N1CCN(c2cc(CCNC(=O)C(C)C)nc(C3CC3)n2)CC1` was 18.3%.
The value for `CNC(=O)c1c(C)cccc1NCc1nnc(C2CC2)o1` was 24.3%; that for `COC(=O)[C@H]1CN(C(=O)c2cscn2)C[C@@H]1c1ccc(F)cc1` was 32.8%.
The result for `CCC(=O)NCC(=O)NCC1(c2c(F)cccc2F)CCCC1` reads -3.59%; that for `Clc1ccc2nc(N3CCC(NCCCC4CCOC4)CC3)sc2c1` (stereo not given), 88.1%.
On to `CN(Cc1ncnn1C1Cc2ccccc2C1)C1CCS(=O)(=O)C1` (stereo not given), for which the INHIBITION was 25.4%.
The result for `O=C(NCCCO)c1nc(-c2ccc3cc[nH]c3c2)no1` reads -108%; that for `O=C(C1CCCCC1)N1CCC(c2n[nH]c3nccnc23)CC1`, 44.1%.
The result for `COc1ccc(CN2CCCn3nnc(COCC4CC4)c3C2)cc1` reads 16.8%.
The value for `Cc1cccc(N(CC(=O)c2ccccc2)C2=NCCCCC2)c1` was 51.6%; that for `N#Cc1ncn(CCC(=O)Nc2cccc(Cl)c2)n1` was 39.5%.
As for `O=C(NCc1ccccn1)[C@]12COC[C@H]1CN(Cc1cccnc1)C2`, the INHIBITION was -17.2%.
Take `CC(Oc1ccc2c(c1)OCO2)C(=O)N1CCC(N2CCCC2)CC1` (stereo not given): the INHIBITION was determined as -5.22%.
Consider `CCc1cnc(NCCCOC2CCCC2)nc1`, for which the INHIBITION is -27%.
The value for `Cc1nccn1-c1nccnc1C1CCN(Cc2ccc(F)cc2)CC1` was 71.1%; that for `CSc1ccccc1C(C(=O)O)N(C)CC1CCOCC1` (stereo not given) was -0.27%.
As to `COc1nc2c(cc1C(=O)NCc1noc(Cc3cccs3)n1)CCC2`, the INHIBITION was found to be 24.7%.
The value for `Cc1ccc([C@]2(O)CC[C@H]3CN(Cc4cccc(Cl)c4Cl)C[C@H]32)nc1` was 62%.
The value for `Cc1cccc(CN2CC3(CCN(Cc4ccco4)CC3)OCC2=O)n1` was -16.2%.
The value for `Cc1ccc(S(=O)(=O)N2CCN(CCCn3ccnc3)CC2)cc1` was 81%; that for `O=C(Cc1cccnc1)N1CCC2(CCN(CC3CCCCC3)C2)CC1` was 26.4%.
Take `O=c1nc(CNc2ccccc2)[nH]n1Cc1ccccc1`: the INHIBITION is -31.6%.
Consider `CC(C)Oc1ncccc1CNC(=O)N1CCCC1c1ccsc1` (stereo not given), for which the INHIBITION came to 31.2%.
The value for `CCOc1ccc(CN2CCN(CCOC)[C@@H]3CS(=O)(=O)C[C@@H]32)cc1` was 45.8%; that for `NC(=O)c1ccc(C2CCCNC2)nc1` (stereo not given) was 26.8%.
The result for `COC(=O)c1ccc(C(=O)N2CCCC(Nc3ccc(F)cc3)C2)cc1` (stereo not given) reads -6.88%.
The value for `COCCN1CC2(CCCN(c3ncc(Cl)cc3F)C2)CCC1=O` (stereo not given) was 78.5%; that for `O=C1CCC(C(=O)Nc2cnn(-c3ccccc3Br)c2)N1` (stereo not given) was 47%; that for `CC(NCc1cccc(COC2CCCC2)c1)c1cnn(C)c1` (stereo not given) was -0.448%.
With `Cc1ccccc1C(=O)NCC(=O)NCc1ccccn1`, the INHIBITION is recorded as 46.3%.
The result for `Cc1cnc(N)nc1N1CCN(CCCO)CC1` reads 42.1%.
For the compound `Cc1cc2n(n1)CC(CNCc1cc(C)on1)CN2` (stereo not given), the INHIBITION came out at 26.8%.
The result for `Cc1cc(NC2CCc3ncnn3C2)n2ncnc2n1` (stereo not given) reads 57.7%.
As to `COCC(=O)N1CCC2(C1)c1ccccc1S(=O)(=O)N2CC1CC1` (stereo not given), the INHIBITION is reported as 17.6%.
